The results in this text go back to PubChem BioAssay (NCATS).

Inconclusive results are not listed. Where a structure was tested more than once in an assay, its records may differ in their call. Active and inactive are the calls of the source. Unless noted, calls come from the whole dose curve; as a rule, active = well fitted curve in the direction sought with a large enough effect; inconclusive = small, poorly fitted or top-dose-only effect, or another doubt; inactive = no such curve, though single readings can be large; an effect the other way counts as inactive or inconclusive.

The nature of experiment [1]: Cytometric Cell-Based qHTS for Inhibitors of the mTORC1 Signaling Pathway in MEF (Tsc2-/-, p53-/-) Cells (AID 2660).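 Note: Tsc2 and p53 null MEFs carrying empty vector with compound for 24 h; percent of cells above a phospho-rpS6 to PI ratio cutoff in each well; series mostly up to about 38 µM.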 An outline of the steps: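 Cells are plated, treated with compound for 24 hrs at 37 degree Celsius, then fixed, blocked and immunostained for phospho-rpS6 Ser235/236. Propidium iodide counterstain follows. Per-well % positive cells is derived from the PI-normalized phospho-S6 signal.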

A short description of experiment [2]: High Content Imaging Cell-Based qHTS for Inhibitors of the mTORC1 Signaling Pathway in MEF (Tsc2-/-, p53-/-) Cells (AID 2666).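 Note: percent of cells scored positive for phospho-rpS6 Ser235/236 immunostaining by imaging.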 In short, it runs like this:
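Cells were plated, dosed with compound after 24 hrs, and incubated another 24 hrs at 37 degree Celsius. Fixed cells were immunostained for phospho-rpS6 Ser235/236 and counterstained, and the normalized signal was scored as % active cells against rapamycin and DMSO controls.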

A short description of experiment [3]: High Content Imaging Cell-Based qHTS for Inhibitors of the mTORC1 Signaling Pathway in MEF Cells (AID 2667).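 Note: Tsc2-/- p53-/- MEFs stably re-expressing wild-type Tsc2 exposed 24 h; series mostly up to about 38 µM.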 An outline of the steps:
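Immunofluorescence for rpS6 phosphorylation in MEFs of Tsc2-/-, p53-/- background rescued with WT Tsc2. Compound exposure lasted 24 hrs. Inhibition was scored against rapamycin-treated control wells.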

A short description of experiment [4]: Cytometry Cell-Based qHTS for Inhibitors of the mTORC1 Signaling Pathway in MEF cells (AID 2668).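 Note: Tsc2-/- p53-/- mouse embryonic fibroblasts stably re-expressing wild-type Tsc2; percent cells positive for phospho-rpS6 Ser235/236 relative to propidium iodide stain; series mostly up to about 38 µM.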 In short, it runs like this: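 Tsc2-/-, p53-/- MEFs re-expressing WT Tsc2; cpd 24 hrs, 37 degree Celsius; PFA fix, Alexa-488 p-rpS6 (Ser235/236) Ab 2 hrs RT, PI counterstain; Acumen 488nm scan; p-S6/PI ratio → % positive cells; PI count = viability.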
Experiment [5] can be described thus: Validation screen for small molecules that induce DNA re-replication in MCF 10A normal breast cells (AID 463097). Note: nearly all actives have a fitted effect of over 60% in size. An outline of the steps: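 Image-based qHTS: normal breast cells are incubated with compound for 48 hr, stained with Hoechst, and scanned for total nuclear fluorescence. Compounds raising the fraction of nuclei with elevated DNA content count as re-replication inducers.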

In experiment [6] the target is Ubiquitin carboxyl-terminal hydrolase 2 (Homo sapiens) (UniProt O75604). The experiment can be described thus: qHTS Validation Assay for Inhibitors of Ubiquitin-specific Protease USP2a Using CHOP2 as the Reporter (AID 463106). An outline of the steps: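 10nM USP2 core + cpd, 30min RT; add 25nM Ub-CHOP2/25nM substrate; 60min RT; FI 485/531nm. Buffer Tris pH 8.0, CaCl2, BME, CHAPS. Norm. to NEM = 100% inhibition; time-zero read flags fluorescent artifacts.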
Ubiquitin carboxyl-terminal hydrolase 2 (Homo sapiens), sequence (O75604 whole entry, looked up): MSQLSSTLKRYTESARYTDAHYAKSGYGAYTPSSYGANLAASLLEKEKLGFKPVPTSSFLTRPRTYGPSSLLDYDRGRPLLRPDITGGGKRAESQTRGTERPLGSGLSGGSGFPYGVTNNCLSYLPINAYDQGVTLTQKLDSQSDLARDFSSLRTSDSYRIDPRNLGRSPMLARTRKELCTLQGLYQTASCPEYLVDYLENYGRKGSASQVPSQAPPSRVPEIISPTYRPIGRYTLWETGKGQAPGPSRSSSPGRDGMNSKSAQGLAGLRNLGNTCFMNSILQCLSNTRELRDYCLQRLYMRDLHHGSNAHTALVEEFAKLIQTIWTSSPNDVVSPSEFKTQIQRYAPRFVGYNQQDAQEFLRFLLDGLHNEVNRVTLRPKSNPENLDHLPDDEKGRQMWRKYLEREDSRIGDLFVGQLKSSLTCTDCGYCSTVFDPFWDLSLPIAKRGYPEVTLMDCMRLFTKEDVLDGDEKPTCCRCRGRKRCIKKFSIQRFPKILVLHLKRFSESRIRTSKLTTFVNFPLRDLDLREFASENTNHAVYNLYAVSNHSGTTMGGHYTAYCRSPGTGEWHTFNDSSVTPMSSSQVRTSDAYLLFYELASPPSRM

Experiment [7] concerns the target DNA polymerase III PolC-type (Bacillus subtilis (strain 168)) (UniProt P13267). In words: qHTS Validation Assay for the Inhibitors of DNA Replication in Gram-Positive Bacteria (AID 485295).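 Note: reconstituted holoenzyme with PolC plus beta clamp SSB and primase; PicoGreen fluorescence of double-stranded DNA made on primed circular M13 template; series mostly up to about 57 µM.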 An outline of the steps: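 First, compound is mixed with the reconstituted replication complex and held at room temperature. Next, circular single-stranded M13Gori with nucleotides starts synthesis. Finally, PicoGreen in EDTA halts the reaction and stains double-stranded product for fluorescence reading.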

For experiment [8], the target named is Tumor susceptibility gene 101 protein (Homo sapiens) (UniProt Q99816). In words: qHTS Validation Assay for Iinhibitors of HIV-1 Budding by Blocking the Interaction of PTAP/TSG101 (AID 485342; calls by dose curve). An outline of the steps:
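Binding of a FITC-tagged PTAP-motif peptide (50 nM) to the Tsg101 binding domain (10 uM) is monitored by fluorescence polarization. Compounds are pin-delivered before peptide addition, and incubation runs 20 min at room temperature.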

Experiment [9] can be described thus: qHTS Validation Assay to Find Inhibitors of Chronic Active B-Cell Receptor Signaling (AID 485345; active = well fitted curve in the direction sought with a large enough effect in the main read-out, with a control signal flat, not every such curve was filed as active). In short, it runs like this: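 Read-out: ratio of filter-corrected green (IkappaBalpha fusion) to red (native) luciferase signal in doxycycline-induced TMD8 cells after 4 h at 37C. Titration spanned 46 uM–3 nM; Data were normalised to basal cells and 10 uM MG-132 wells.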

In experiment [10] the target is Beta-2 adrenergic receptor (Homo sapiens) (UniProt P07550). In words: qHTS validation assay of beta-arrestin-biased ligands of beta2-adrenergic receptor (AID 485366). In short, it runs like this:
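Values derive from curve-fitted %Activity of a luminescent beta-arrestin recruitment reporter; compounds tested up to 46 microM on Tango cells for 18 hr at 37 degrees C, 5% CO2.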

The nature of experiment [11]: Quantitative high throughput screen for delayed death inhibitors of the malarial parasite plastid, 96 hour incubation (AID 488745).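 Note: luciferase-expressing P. falciparum in erythrocytes at 2% hematocrit and 0.1% parasitemia; series mostly up to about 29 µM; nearly all actives have a fitted effect of over 70% in size.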 In short, it runs like this:
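Growth of reporter-bearing P. falciparum in red cells is measured after 96 h with compound, covering two erythrocytic cycles. Luminescence from the integrated luciferase serves as the growth signal.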

The nature of experiment [12]: Quantitative high throughput screen for delayed death inhibitors of the malarial parasite plastid, 48 hour incubation (AID 488752). Note: nearly all actives have a fitted effect of over 65% in size. In short, it runs like this: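 One parasite generation (48 h, 37 C, 5% CO2) of luciferase-reporter P. falciparum in erythrocytes is run with test compound; decreased luminescence indicates inhibited growth.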
The target in experiment [13] is Thioredoxin reductase 1, cytoplasmic (Rattus norvegicus) (UniProt O89049). In words: qHTS Assay for Substrates of Mammalian Selenoprotein Thioredoxin Reductase 1 (TrxR1) (AID 488772).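 Note: NADPH fluorescence in the first read after selenite addition and not the 8 min delta; series mostly up to about 57 µM; a drop in NADPH fluorescence below the no-compound background marks a TrxR1 substrate.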 An outline of the steps:
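Quantitative HTS in Tris-HCl buffer at pH 7.5 with EDTA and Tween-20, using rat TrxR1, 400 uM NADPH and 400 uM selenite (final). A fall in initial NADPH fluorescence relative to background marked substrate behaviour.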

Experiment [14] deals with Flap endonuclease 1 (Homo sapiens) (UniProt P39748). In words: qHTS Validation Assay for the Inhibitors of Human Flap endonuclease 1 (FEN1) (AID 488816). Note: potency is the fitted concentration of half-maximal effect. An outline of the steps:
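Readings taken at 0 and 15 min after starting the reaction with 50 nM (final) substrate supplied the signal. Compounds had first sat with 10 nM FEN1 reagent for 15 min at room temperature. Values come from Hill-equation concentration-response fits.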

Experiment [15] concerns the target M-phase phosphoprotein 8 (Homo sapiens) (UniProt Q99549). In words: qHTS Validation Assay for Inhibitors for MPP8 Chromodomain Interactions with Methylated Histone Tails (AID 488949). Note: nearly all actives have a fitted effect of over 55% in size. Note: potency is the fitted concentration of half-maximal effect. An outline of the steps: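 50 nM MPP8 + 50 nM b-H3K9me3 peptide, PBS pH 7.4/0.01% Tween-20, 30 min RT; + cpd 30 min RT; + AlphaScreen donor/Ni-chelate acceptor beads 10 ug/mL final, 30 min dark; luminescence read.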

For experiment [16], the target named is Methanococcus maripaludis chaperonin (MmCpn) (UniProt Q6LX38). In words: High-Throughput Screening for Modulators of Cytosolic Chaperonin Activity: MmCpn Primary Screen (AID 488978).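 Note: 50 nM MmCpn enzyme hydrolysing 30 µM ATP at 37 °C.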 An outline of the steps:
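Steps: chaperonin 50 nM final; add compound, 5 min RT; start with ATP, 30 uM final; hold 10 min at 37C; add ADP Transcreener HTRF reagent, 5 min; read ex 320, em 590 and 665 nm.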

In experiment [17] the target is Thioredoxin reductase 1, cytoplasmic (Rattus norvegicus) (UniProt O89049). In words: qHTS Assay for Inhibitors of Mammalian Selenoprotein Thioredoxin Reductase 1 (TrxR1) (AID 488773).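 Note: drop in NADPH fluorescence over an 8 min run after selenite addition; series mostly up to about 57 µM; nearly all actives have a fitted effect of over 40% in size.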 To be noted: Potency: inhibition. In short, it runs like this: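 Steps: enzyme (90 nM) plus NADPH (400 uM final), 5 min at ~22 deg C; compound added, 15 min; selenite (400 uM final) added; fluorescence followed for 8 min. Concentration-response curves derived from the normalized delta values.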
Thioredoxin reductase 1, cytoplasmic (Rattus norvegicus), sequence (O89049 whole entry, looked up): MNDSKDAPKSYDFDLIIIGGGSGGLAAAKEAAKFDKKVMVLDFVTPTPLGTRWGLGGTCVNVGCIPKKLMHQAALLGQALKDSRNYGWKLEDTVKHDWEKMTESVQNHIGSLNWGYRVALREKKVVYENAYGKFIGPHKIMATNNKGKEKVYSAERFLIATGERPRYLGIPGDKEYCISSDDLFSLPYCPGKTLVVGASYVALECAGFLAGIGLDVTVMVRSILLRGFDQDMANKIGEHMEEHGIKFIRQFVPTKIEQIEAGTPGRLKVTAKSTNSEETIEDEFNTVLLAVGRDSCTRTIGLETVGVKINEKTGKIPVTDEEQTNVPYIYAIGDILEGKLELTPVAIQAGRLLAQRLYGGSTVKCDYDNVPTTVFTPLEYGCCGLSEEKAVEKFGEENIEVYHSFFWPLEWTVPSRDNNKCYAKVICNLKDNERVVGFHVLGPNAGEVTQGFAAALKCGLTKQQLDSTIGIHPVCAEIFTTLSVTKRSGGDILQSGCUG

Experiment [18] has as its target Chromobox protein homolog 1 (Homo sapiens) (UniProt P83916). The experiment can be described thus: qHTS Validation Assay for Inhibitors of HP1-beta Chromodomain Interactions with Methylated Histone Tails (AID 488953). Note: nearly all actives have a fitted effect of over 50% in size. Note: potency is the fitted concentration of half-maximal effect. In short, it runs like this:
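Measured as loss of AlphaScreen luminescence from streptavidin donor and nickel acceptor beads (10 ug/mL final) bridging HP1-beta and biotin-H3(1-18)K9me3, each 50 nM. Compounds met the preassembled complex for 30 min at RT.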

Experiment [19] concerns the target ATP-dependent 6-phosphofructokinase (Trypanosoma brucei brucei) (UniProt O15648). The experiment can be described thus: qHTS Validation Assay to Find Inhibitors of T. brucei phosphofructokinase (AID 485368). In short, it runs like this: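 Enzyme reaction in triethanolamine buffer pH 8.0 with 5 mM MgCl2, 0.01% Tween20 and 0.1% BSA; PFK 1.25 nM, F6P 0.5 mM, ATP 0.1 mM, 45 min RT. ADP quantified by ADP-Glo.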

DNA polymerase III PolC-type (Bacillus subtilis (strain 168)), sequence (P13267 whole entry, looked up): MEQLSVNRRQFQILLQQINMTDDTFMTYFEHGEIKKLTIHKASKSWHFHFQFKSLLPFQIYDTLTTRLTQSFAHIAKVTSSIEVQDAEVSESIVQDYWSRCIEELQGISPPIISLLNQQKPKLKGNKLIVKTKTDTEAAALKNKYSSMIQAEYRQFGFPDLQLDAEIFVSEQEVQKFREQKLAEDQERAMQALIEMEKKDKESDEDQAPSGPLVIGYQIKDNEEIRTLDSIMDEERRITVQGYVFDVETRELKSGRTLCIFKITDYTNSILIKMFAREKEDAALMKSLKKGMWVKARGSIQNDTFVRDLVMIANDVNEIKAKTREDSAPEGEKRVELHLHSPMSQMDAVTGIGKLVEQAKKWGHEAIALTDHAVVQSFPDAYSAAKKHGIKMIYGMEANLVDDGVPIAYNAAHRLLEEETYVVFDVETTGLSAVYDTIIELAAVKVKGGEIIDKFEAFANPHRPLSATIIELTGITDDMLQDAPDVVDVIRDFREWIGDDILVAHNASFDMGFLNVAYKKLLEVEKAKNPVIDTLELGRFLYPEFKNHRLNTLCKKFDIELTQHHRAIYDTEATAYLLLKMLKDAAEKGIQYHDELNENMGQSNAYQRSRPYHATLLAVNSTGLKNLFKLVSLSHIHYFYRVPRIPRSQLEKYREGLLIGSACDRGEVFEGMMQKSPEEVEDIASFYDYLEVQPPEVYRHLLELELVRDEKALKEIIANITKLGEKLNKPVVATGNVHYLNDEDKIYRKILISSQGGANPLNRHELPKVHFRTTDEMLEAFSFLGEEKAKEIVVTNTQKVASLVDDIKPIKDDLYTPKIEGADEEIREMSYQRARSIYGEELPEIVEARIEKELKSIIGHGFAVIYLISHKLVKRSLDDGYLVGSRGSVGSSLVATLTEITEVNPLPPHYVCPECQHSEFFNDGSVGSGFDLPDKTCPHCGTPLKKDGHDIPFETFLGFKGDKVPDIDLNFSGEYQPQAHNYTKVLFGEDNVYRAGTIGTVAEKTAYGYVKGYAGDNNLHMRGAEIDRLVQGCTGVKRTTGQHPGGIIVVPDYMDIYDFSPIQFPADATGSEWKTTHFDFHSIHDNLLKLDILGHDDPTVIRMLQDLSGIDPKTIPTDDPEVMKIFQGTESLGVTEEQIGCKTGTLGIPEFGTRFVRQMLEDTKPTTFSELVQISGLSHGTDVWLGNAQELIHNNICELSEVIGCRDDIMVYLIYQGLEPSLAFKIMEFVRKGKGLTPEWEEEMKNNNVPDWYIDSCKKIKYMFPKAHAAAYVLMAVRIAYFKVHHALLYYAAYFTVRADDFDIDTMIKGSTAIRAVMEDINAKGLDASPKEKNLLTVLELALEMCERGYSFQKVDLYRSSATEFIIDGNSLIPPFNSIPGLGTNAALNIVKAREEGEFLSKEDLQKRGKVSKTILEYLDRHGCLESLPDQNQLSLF
Tumor susceptibility gene 101 protein (Homo sapiens), sequence (Q99816 whole entry, looked up, the tested form may be a part): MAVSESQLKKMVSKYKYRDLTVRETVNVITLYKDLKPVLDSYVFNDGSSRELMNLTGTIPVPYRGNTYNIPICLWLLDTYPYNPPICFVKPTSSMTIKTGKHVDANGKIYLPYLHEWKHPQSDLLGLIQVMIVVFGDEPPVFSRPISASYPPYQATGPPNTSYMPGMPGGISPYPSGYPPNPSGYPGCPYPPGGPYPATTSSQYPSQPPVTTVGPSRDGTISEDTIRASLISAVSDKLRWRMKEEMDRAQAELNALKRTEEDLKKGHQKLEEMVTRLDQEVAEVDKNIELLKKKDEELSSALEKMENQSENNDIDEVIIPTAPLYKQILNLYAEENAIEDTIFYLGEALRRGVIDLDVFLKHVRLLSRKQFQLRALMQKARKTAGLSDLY
Flap endonuclease 1 (Homo sapiens), sequence (P39748 whole entry, looked up): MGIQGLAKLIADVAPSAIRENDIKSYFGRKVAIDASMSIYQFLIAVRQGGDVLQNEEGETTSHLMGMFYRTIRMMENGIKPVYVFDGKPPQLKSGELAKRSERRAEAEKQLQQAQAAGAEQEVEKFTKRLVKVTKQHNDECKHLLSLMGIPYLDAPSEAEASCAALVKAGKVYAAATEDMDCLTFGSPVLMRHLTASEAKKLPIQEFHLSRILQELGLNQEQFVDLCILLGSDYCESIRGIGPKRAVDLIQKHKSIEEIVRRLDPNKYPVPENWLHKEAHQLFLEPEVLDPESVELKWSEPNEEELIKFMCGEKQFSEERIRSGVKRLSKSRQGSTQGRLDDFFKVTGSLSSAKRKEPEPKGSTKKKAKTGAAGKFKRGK
Methanococcus maripaludis chaperonin (MmCpn), sequence (Q6LX38 1-543): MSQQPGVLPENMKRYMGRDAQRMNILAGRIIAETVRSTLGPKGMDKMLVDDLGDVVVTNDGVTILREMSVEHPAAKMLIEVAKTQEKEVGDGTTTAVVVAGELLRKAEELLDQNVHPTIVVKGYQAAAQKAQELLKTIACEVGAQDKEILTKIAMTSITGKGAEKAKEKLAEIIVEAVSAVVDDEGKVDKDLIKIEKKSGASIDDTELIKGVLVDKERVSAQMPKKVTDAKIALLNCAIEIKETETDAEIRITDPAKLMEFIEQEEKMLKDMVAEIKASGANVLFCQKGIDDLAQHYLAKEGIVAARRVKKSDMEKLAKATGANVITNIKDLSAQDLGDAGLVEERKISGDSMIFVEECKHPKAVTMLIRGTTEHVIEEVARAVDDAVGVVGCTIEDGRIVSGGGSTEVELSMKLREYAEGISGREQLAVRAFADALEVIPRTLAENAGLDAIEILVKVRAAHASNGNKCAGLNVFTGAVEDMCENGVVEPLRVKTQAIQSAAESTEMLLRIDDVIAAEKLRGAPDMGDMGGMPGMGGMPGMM
Beta-2 adrenergic receptor (Homo sapiens), sequence (P07550 whole entry, looked up): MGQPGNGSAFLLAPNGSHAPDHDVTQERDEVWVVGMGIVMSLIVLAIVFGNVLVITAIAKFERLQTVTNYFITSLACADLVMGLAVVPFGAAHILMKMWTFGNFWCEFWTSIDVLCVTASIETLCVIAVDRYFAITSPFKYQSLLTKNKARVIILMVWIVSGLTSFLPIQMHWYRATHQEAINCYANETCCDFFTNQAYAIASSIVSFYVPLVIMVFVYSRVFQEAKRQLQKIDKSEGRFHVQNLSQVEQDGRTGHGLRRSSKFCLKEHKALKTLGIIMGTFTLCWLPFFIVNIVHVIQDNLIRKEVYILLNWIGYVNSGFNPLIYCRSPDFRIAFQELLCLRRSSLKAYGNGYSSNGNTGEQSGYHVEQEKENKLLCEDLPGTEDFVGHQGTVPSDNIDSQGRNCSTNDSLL
Chromobox protein homolog 1 (Homo sapiens), sequence (P83916 whole entry, looked up): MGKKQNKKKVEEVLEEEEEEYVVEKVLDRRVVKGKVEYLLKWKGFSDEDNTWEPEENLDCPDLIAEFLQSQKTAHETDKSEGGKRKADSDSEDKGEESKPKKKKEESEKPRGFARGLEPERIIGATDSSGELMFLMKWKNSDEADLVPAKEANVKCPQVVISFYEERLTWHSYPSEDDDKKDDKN
ATP-dependent 6-phosphofructokinase (Trypanosoma brucei brucei), sequence (O15648 whole entry, looked up): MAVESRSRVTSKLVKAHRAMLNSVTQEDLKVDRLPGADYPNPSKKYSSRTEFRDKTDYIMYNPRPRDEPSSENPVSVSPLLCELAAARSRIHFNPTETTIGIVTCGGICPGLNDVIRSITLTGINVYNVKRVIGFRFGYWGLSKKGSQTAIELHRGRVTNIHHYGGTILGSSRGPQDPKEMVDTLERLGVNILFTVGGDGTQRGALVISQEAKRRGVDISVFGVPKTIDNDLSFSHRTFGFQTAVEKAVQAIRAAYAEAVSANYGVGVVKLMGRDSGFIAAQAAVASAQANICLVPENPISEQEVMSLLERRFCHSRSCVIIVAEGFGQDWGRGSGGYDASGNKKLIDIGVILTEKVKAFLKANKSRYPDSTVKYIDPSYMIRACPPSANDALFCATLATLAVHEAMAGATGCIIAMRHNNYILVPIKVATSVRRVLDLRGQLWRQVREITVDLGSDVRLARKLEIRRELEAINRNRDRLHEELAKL

As for `CO/N=C(\C(=O)N[C@@H]1C(=O)N2C(C(=O)O)=C(CSc3nc(=O)c(O)nn3C)CSC12)c1csc(N)n1` (some centres undefined), the outcome in [1], in experiment [8], in experiment [9], in experiment [10], in experiment [13] and in [16] was inactive. The Potency result in experiment [2], in experiment [3], in [4], in experiment [5], in experiment [6] and in experiment [7] was “inactive” in each case. Also, the Potency entry in experiment [11], in [12] and in experiment [14] was “inactive” throughout. Besides, the Potency in [15] is 44.7 µM (active) and inactive.

On to `OCC1NCC(O)C(O)C1O` (centres undefined), for which the outcome in [1], in experiment [8], in experiment [9], in experiment [10], in experiment [13] and in [16] was inactive. For the same compound, the Potency result in [2], in experiment [3], in [4], in experiment [5], in experiment [6] and in experiment [7] was “inactive” each time. Moreover, the Potency result in experiment [11], in experiment [12], in [17], in [14], in experiment [15] and in experiment [18] was “inactive” throughout.

For `Oc1cc(O)c2c(c1)O[C@H](c1ccc(O)c(O)c1)[C@@H](O)C2`, the outcome in experiment [1], in [8], in experiment [9], in experiment [10], in experiment [13] and in experiment [16] was inactive. In addition, the Potency result in [2], in experiment [3], in experiment [4], in experiment [5], in [6] and in [7] was “inactive” each time. In addition, the Potency result in experiment [11], in [12], in experiment [17] and in experiment [15] was “inactive” in each case. Further, the Potency in experiment [14] is 4740 nM (active).

For `O=C(O)C1CCNCC1`, the call in experiment [1], in experiment [8], in experiment [9], in experiment [10], in experiment [13] and in experiment [16] was inactive. Moreover, the Potency result in experiment [2], in [3], in [4], in [5], in experiment [6] and in [7] was “inactive” in each case. Moreover, the Potency entry in experiment [11], in experiment [12], in experiment [17], in [14], in [15] and in [18] was “inactive” throughout.

Take `CCCCCC[C@@H]([C@@H](C)O)n1cnc2c(N)ncnc21`: the outcome in [1], in experiment [8], in experiment [9], in experiment [10], in experiment [13] and in experiment [16] was inactive. The Potency entry in experiment [2], in experiment [3], in [4], in experiment [5], in experiment [6] and in experiment [7] was “inactive” throughout. The Potency entry in [19] and in [17] was “inactive” throughout.

On to `OC[C@H]1NC[C@@H](O)[C@@H]1O`, for which the compound was classed as inactive in experiment [1], in experiment [8], in experiment [9], in experiment [10], in experiment [13] and in [16]. Further, the Potency entry in experiment [2], in experiment [3], in experiment [4], in experiment [5], in [6] and in experiment [7] was “inactive” in each case. For the same compound, the Potency entry in [19], in experiment [12], in experiment [17], in experiment [14], in experiment [15] and in experiment [18] was “inactive” throughout.

Turning to `COC(=O)C(N)Cc1ccc(Cl)cc1` (centres undefined), the compound was classed as inactive in experiment [1], in experiment [8], in experiment [9], in experiment [10], in experiment [13] and in experiment [16]. The Potency entry in experiment [2], in experiment [3], in experiment [4], in experiment [5], in experiment [6] and in [7] was “inactive” each time. Also, the Potency result in experiment [11], in experiment [12], in experiment [17], in [14] and in experiment [15] was “inactive” in each case. In experiment [18], the Potency is 6.7 nM (active).
